Shown are actives, neighbours in structure and some others; about 1.1% of the full set was active somewhere.
CIT2-GFP yeast: modulators of CIT2-GFP expression in yeast, primary screen, S. cerevisiae, GFP fusion, multiplex flow cytometry, MLPCN library. S. cerevisiae CIT2-GFP strain, 3 h; 100 means same as DMSO wells. GFP response vs DMSO, % at 10 µM. 320,000 compounds, 0.065% hits;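 active means GFP response relative to DMSO above a set limit, near the screen mean plus 3 SD, cut at about 150% in these data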;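 further: ratio of well median GFP fluorescence to mean of DMSO wells on the plate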
LAP4-GFP MLPCN: modulators of LAP4-GFP expression in yeast, primary screen, S. cerevisiae, multiplex flow cytometry, MLPCN library; 320,000 compounds, 0.34% hits; GFP response vs DMSO, % at 10 µM; AID 2023, 2009; 3 h; median GFP as percent of DMSO wells;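 active means GFP response vs DMSO above a set limit, about the screen mean plus 3 SD, cut at about 150% in these data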
AGP1 TOR yeast: modulators of AGP1-GFP expression in yeast TOR pathway, primary screen, cell-based, multiplex flow cytometry, S. cerevisiae, MLPCN library; 3 h; GFP as percent of DMSO wells; GFP response vs DMSO, % at 10 µM; 320,000 compounds, 0.02% hits;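 active means GFP response relative to DMSO above a set limit, near screen average plus 3 SD, cut at about 150% in these data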;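 further: median GFP channel fluorescence of the gated AGP1 strain per well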
MEP2 TOR yeast: modulators of MEP2-GFP levels in yeast, primary screen, S. cerevisiae, multiplex flow cytometry, MLPCN library. S. cerevisiae MEP2-GFP strain, 3 h; 100% = DMSO control level. GFP response vs DMSO, % at 10 µM. 330,000 compounds, 0.51% hits. AID 2016, 2009;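 active means GFP response versus DMSO above a set limit, roughly screen mean plus 3 SD, cut at about 180% in these data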;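 further: median GFP fluorescence of the barcode-gated MEP2-GFP cells per well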
VLA-4 inh: inhibition in human VLA-4 binding assay, primary screen, VLA-4 allosteric modulator project, MLPCN library, flow cytometry, VLA-4 expressing cells; inhibition, % (about 7 µM as worked out from the volumes in the protocol); Integrin alpha-4 (Homo sapiens), P13612; ligand binding flow cytometry; AID 2557, 2010; 330,000 compounds, 0.2% hits; in the data active means inhibition above about 50%
Target sequence (P13612 whole entry, looked up): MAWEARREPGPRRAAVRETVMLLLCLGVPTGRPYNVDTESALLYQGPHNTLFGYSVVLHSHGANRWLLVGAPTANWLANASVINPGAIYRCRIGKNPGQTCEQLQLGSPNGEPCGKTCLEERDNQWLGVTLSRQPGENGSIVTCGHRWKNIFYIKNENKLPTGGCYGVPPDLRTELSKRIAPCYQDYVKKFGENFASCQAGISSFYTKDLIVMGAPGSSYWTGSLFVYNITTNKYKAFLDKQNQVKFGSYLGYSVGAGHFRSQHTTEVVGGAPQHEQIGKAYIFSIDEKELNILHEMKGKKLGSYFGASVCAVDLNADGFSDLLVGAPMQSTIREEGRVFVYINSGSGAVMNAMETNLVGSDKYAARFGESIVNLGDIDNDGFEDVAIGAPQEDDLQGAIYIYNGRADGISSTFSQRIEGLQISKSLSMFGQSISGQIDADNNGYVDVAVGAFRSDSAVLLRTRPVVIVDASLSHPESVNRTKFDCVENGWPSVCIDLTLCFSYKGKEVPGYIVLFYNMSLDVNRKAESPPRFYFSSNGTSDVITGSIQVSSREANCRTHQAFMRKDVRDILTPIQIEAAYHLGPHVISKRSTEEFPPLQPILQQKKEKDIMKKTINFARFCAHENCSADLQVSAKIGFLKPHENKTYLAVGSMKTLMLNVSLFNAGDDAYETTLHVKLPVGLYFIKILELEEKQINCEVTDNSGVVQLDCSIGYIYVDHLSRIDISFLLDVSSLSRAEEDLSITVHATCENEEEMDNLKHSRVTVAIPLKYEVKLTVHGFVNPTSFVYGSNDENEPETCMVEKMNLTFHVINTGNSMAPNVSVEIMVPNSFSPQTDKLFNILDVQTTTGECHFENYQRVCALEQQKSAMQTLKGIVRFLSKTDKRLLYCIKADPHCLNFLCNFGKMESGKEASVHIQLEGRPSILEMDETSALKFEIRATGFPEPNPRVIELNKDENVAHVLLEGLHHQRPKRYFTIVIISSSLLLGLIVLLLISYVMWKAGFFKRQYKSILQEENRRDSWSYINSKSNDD
RPL19A TOR yeast: RPL19A-GFP expression modulators in yeast, primary screen, cell-based, S. cerevisiae, multiplex flow cytometry, MLPCN; percent response vs DMSO, % at 10 µM; S. cerevisiae RPL19A-GFP strain, 3 h; stronger effect = lower value; 330,000 compounds, 0.3% hits;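 active means percent response vs DMSO below 50%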;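 further: median channel GFP fluorescence of the barcoded RPL19A-GFP strain; ratio of sample median GFP to plate DMSO average so 100% = DMSO; lower means less RPL19A-GFP as with rapamycin TOR inhibition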
LAP4 cherry2: LAP4-GFP expression modulators in yeast, confirmation, cell-based, second cherry pick, flow cytometry; GFP response vs DMSO, % at 10 µM; AID 2621, 2010; 590 compounds, 20% hits; S. cerevisiae LAP4-GFP strain, 3 h; shares compounds with LAP4-GFP MLPCN;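 active means GFP signal as percent of the solvent control above about 150%, meaning raised reporter expression, limit read from the data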;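 further: ratio of well median GFP fluorescence to plate DMSO mean so 100% = DMSO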
MEP2 cherry2: modulators of MEP2-GFP levels in yeast, confirmation, S. cerevisiae, flow cytometry GFP, second cherry picks; shares compounds with LAP4-GFP MLPCN; S. cerevisiae MEP2-GFP strain, 3 h; GFP response vs DMSO, % at 10 µM; 590 compounds, 10% hits; AID 2622, 2010;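 active means GFP signal above 150% of the solvent control wells, that is a rise of more than half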;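 further: median channel GFP fluorescence of all gated yeast cells per well; ratio of median GFP to plate DMSO average so 100% = DMSO level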
RPL19A-GFP pick2: RPL19A-GFP modulators in TOR pathway yeast, confirmation, cell-based, S. cerevisiae, flow cytometry, second cherry pick | shares compounds with LAP4-GFP MLPCN | S. cerevisiae RPL19A-GFP strain, 3 h; stronger effect = lower value; 100% means same as DMSO wells | GFP response vs DMSO, % at 10 µM | 590 compounds, 3% hits | AID 2623, 2010;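 active means under 65% GFP response relative to DMSO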;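 further: median GFP channel fluorescence per well over the all cells gate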
CIT2 GFP CP2: modulators of CIT2-GFP expression in yeast, confirmation, flow cytometry, second cherry pick, single plex. 590 compounds, 8% hits. shares compounds with LAP4-GFP MLPCN. GFP response vs DMSO, % at 10 µM. AID 2624, 2010. S. cerevisiae CIT2-GFP strain, 3 h; DMSO control wells read 100%;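 active means GFP response vs DMSO above about 150%, limit read from the data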;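 further: median green fluorescence per well over all gated yeast cells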
AGP1 GFP CP2: AGP1-GFP expression modulators, hit retest, confirmation, cell-based, flow cytometry, S. cerevisiae, cherry pick set 2 | shares compounds with LAP4-GFP MLPCN | S. cerevisiae AGP1-GFP strain, 3 h | percent response vs DMSO, % at 10 µM | 590 tested, under 10 active | AID 2643, 2010;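 active means over 150 percent of DMSO response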;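 further: median GFP channel fluorescence over all cells without mother daughter split; sample median GFP divided by mean DMSO control so 100% equals DMSO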
Yeast autofluor: compound autofluorescence in yeast s288c, dose response, artefact control for yeast TOR pathway GFP screen, s288c strain; shares compounds with LAP4-GFP MLPCN; S. cerevisiae s288c, 520 nm autofluorescence, flow cytometry, 3 h; stronger effect = higher value; zero means same as solvent-only cells; fluorescence change (kMESF span) at 33 µM; 610 tested, under 10 active;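 active means fluorescence span over the dose series, or activity score, above about 33, limit read from the data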
Yeast autofl DR: autofluorescence of compounds in yeast s288c, dose response, artefact control for yeast TOR pathway GFP screen, primary hits, KU SAR, s288c parental; shares compounds with LAP4-GFP MLPCN; S. cerevisiae s288c parental, compound autofluorescence, flow cytometry, 3 h; fluorescence change (span) at 33 µM; 110 tested, under 10 active; AID 488829, 2010;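 active means fluorescence change span, or the activity score built from it, above 25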
TORC1 bypass gr: wild-type yeast growth inhibition sparing TORC1 bypass cells, mechanism study for yeast TOR pathway GFP screen, BY4741 wild type, TORC1 bypass strain; S. cerevisiae BY4741 spot growth rating, 48-72 h; stronger effect = lower value; shares compounds with LAP4-GFP MLPCN; 120 tested, under 10 active; growth rating (0-3) at 30 µM;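 active means growth rating at most 1 for wild type yeast while the TORC1 bypass strain still grows fully, rated 3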
* marks the source's active call; other numbers are inactive results; . = no result shown.

SMILES	CIT2-GFP yeast	LAP4-GFP MLPCN	AGP1 TOR yeast	MEP2 TOR yeast	VLA-4 inh	RPL19A TOR yeast	LAP4 cherry2	MEP2 cherry2	RPL19A-GFP pick2	CIT2 GFP CP2	AGP1 GFP CP2	Yeast autofluor	others
NC(=O)c1ccc(NC(=O)Cc2ccc(S(=O)(=O)N3CCCCC3)cc2)cc1	99.5	97.7	96.7	97.2	-3.4	97.8	.	.	.	.	.	.
O=c1/c(=C/c2cccc3ccccc23)sc2ncnn12	106.9	155.1*	81.3	91.2	12.7	105.8	.	.	.	.	.	0.81	Yeast autofl DR=0.49;TORC1 bypass gr=3
CCOC(=O)CC(=O)Nc1ccc(C)cc1	103.1	93.1	95.9	102.6	-3.4	99.5	99.0	101.5	99.4	99.5	100.1	.
CCCN(CCC)c1nc(C#N)nc(N(CCC)CCC)n1	87.1	89.8	74.9	131.1	3.6	50.8	102.9	101.5	99.2	107.4	102.0	.
CC(C)C(NC(=O)c1ccc(F)cc1)C(=O)N1CCN(c2ccccn2)CC1 (stereo not drawn)	100.1	111.6	107.8	103.6	-1.5	95.8	.	.	.	.	.	.
COc1ccccc1CNC(=O)c1ccc2nc(N3CCOCC3)sc2c1	98.2	97.0	99.6	105.6	4.1	101.8	.	.	.	.	.	.
CC1=NN(c2ccccc2)C(=O)/C1=C/c1c(C)[nH]n(-c2ccc(C)cc2)c1=O	87.5	97.7	90.3	91.7	3.8	92.1	97.1	103.2	105.7	99.5	102.3	.
Cc1cccc(OCc2nnc(N)s2)c1	104.1	97.0	98.7	98.7	-8.3	94.8	.	.	.	.	.	.
O=C(Oc1ccc(Cl)c2cccnc12)c1cccc([N+](=O)[O-])c1	85.0	96.2	88.0	91.3	0.0	92.8	.	.	.	.	.	.
CNc1nc(N)c([N+](=O)[O-])c(Nc2ccccc2OC)n1	114.4	125.5	103.5	103.3	-0.2	97.1	.	.	.	.	.	.	Yeast autofl DR=0.42;TORC1 bypass gr=3
